Data reported in PubChem BioAssay.
Active and inactive are the calls of the source. Unless noted, how the calls were made is not given here.

Key:
[1] = compounds binding Alexa647 anti-His antibody – biochemical, small-molecule microarray, 635 nm fluorescence, artefact control for SMM control protein annotation, primary screen (AID 1128); details: higher = more signal;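 further: score merges feature fluorescence with signal-to-noise for each printed compound spot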
[2] = tested on: Human papillomavirus type 1a E7 protein (residues 1-88); test: HPV1a E7 small-molecule binders, primary screen, biochemical, small-molecule microarray, residues 1-88, 635 nm (AID 1129); details: small-molecule microarray binding, fluorescence 635 nm; higher = more signal
[3] = target: Focal adhesion kinase 1 (Homo sapiens) (UniProt Q05397); test: PTK2 protein binding on printed compound slides – biochemical, small-molecule microarray, 635/667 nm fluorescence, BSA, DTT, primary screen (AID 1130); details: 635 nm fluorescence, higher = more signal;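 further: composite of spot emission at 667 nm and signal to noise over triplicate slides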
Chain of Focal adhesion kinase 1 (Homo sapiens) (Q05397 whole entry, looked up): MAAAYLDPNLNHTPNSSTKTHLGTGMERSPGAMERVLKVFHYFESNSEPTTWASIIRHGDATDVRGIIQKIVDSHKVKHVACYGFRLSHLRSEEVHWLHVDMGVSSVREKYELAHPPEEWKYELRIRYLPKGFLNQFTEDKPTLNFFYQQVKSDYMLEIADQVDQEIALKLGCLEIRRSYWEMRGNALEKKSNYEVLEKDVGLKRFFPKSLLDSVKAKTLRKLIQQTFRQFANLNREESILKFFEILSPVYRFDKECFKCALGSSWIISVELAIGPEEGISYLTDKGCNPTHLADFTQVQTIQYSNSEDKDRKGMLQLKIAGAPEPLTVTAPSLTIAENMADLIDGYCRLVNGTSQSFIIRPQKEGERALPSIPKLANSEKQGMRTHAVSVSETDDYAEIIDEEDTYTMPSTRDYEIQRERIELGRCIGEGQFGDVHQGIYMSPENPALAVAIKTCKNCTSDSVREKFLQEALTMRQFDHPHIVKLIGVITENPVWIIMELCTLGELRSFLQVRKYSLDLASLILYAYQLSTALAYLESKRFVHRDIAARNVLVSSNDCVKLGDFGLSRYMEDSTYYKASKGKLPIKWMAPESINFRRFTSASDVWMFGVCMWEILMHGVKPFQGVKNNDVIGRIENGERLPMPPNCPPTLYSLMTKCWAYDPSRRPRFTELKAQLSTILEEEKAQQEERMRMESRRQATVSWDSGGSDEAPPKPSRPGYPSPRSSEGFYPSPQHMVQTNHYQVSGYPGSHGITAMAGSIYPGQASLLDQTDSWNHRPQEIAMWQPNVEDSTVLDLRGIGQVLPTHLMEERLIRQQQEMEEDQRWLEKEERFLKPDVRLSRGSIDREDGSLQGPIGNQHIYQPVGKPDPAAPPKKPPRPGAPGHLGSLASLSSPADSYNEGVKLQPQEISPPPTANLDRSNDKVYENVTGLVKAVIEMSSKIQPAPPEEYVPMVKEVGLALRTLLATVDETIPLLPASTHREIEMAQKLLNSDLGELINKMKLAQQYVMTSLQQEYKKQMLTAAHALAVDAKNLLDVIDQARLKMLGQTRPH

[4] = tested on: Fibrinogen (Alexa647-labelled); test: Alexa647-fibrinogen binding to printed small molecules – biochemical, small-molecule microarray, 635/667 nm fluorescence, artefact control for SMM control-protein annotation, profiling panel (AID 1131); details: fibrinogen-A647 binding fluorescence, higher = more signal;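 further: z-score merges 667 nm fluorescence with per-spot signal-to-noise over triplicate slides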
[5] = target: Follistatin (Homo sapiens) (UniProt P19883); test: FST protein binding to printed compounds – biochemical, small-molecule microarray, 635/667 nm fluorescence, primary screen (AID 1132); details: 635 nm fluorescence, higher = more signal
Chain of Follistatin (Homo sapiens) (P19883 whole entry, looked up): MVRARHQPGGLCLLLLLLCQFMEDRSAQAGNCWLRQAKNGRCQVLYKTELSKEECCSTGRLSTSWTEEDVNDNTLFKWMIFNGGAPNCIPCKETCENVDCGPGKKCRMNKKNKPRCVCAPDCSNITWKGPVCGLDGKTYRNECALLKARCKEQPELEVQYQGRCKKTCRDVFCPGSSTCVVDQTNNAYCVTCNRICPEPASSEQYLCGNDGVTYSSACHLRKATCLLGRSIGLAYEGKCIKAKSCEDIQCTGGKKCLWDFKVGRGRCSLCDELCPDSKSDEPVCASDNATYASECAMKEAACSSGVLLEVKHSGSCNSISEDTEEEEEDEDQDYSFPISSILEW

[6] = target: Fibroblast growth factor 2 (Homo sapiens) (UniProt P09038); test: basic fibroblast growth factor binding to printed compounds – biochemical, small-molecule microarray, 635/667 nm fluorescence, primary screen (AID 1133); details: FGF2, fluorescence 635/667, higher = more signal
Chain of Fibroblast growth factor 2 (Homo sapiens) (P09038 whole entry, looked up): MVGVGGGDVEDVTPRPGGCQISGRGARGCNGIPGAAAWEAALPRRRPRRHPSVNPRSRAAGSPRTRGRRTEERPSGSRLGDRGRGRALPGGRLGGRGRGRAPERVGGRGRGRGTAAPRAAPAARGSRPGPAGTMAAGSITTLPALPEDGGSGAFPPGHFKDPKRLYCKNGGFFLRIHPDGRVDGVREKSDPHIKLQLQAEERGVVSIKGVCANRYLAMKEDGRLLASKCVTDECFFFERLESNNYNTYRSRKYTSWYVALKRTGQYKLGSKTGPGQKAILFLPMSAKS

[7] = JC-1 mitochondrial potential readout, lung cancer cells – cell-based, A549, JC-1 fluorescence, basal, 24 h, 100 nL, profiling panel (AID 1138); details: higher = more signal;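 further: A549 lung adenocarcinoma cells under basal conditions with no added stimulus; test concentration not given here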
[8] = tested on: Lefty1; test: Lefty1 protein binding to printed compounds – biochemical, small-molecule microarray, 635/667 nm fluorescence, primary screen (AID 1139); details: fluorescence 635/667, higher = more signal
[9] = tested on: wheat germ agglutinin (Triticum aestivum), Alexa647-labelled; test: Alexa647-WGA lectin binding to printed small molecules – biochemical, small-molecule microarray, 635/667 nm fluorescence, artefact control for SMM control-protein annotation, profiling panel (AID 1140); details: WGA-A647 binding, 635 nm fluorescence, higher = more signal;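 further: score merges 667 nm feature emission with signal to noise over triplicate slides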
[10] = target: Luciferin 4-monooxygenase (Photinus pyralis) (UniProt P08659); test: inhibition of purified Photinus pyralis luciferase – biochemical, luminescence, purified enzyme, 2006 set, primary screen (AID 1141); details: purified firefly luciferase, SteadyGlo luminescence, 30 min; higher = more signal, called active from +8 up or from −8 down;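 further: cell-free assay with purified firefly luciferase at 100 ng per well in PBS; test concentration not given here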
Chain of Luciferin 4-monooxygenase (Photinus pyralis) (P08659 whole entry, looked up): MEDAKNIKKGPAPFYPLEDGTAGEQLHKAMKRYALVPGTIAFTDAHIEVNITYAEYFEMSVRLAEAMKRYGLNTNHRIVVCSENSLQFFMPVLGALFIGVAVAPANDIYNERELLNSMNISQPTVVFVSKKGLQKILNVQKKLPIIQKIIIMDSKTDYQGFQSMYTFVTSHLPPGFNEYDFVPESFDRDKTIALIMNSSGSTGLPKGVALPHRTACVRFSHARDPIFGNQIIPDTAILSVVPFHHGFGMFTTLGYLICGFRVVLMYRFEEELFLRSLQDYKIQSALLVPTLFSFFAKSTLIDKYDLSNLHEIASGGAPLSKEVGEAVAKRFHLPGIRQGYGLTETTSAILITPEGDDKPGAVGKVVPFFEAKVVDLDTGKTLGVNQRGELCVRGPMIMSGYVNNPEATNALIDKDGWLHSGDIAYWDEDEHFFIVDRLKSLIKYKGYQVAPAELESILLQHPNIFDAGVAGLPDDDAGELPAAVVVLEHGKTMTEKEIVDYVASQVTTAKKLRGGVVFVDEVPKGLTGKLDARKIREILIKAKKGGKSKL

[11] = tested on: Wnt5a (protein binding on small-molecule microarray); test: small molecules binding Wnt5a protein – biophysical, small-molecule microarray, 635/667 nm fluorescence, primary screen (AID 1142); details: 635 nm fluorescence, higher = more signal;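 further: fluorescence read at 667 nm with signal to noise per printed feature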
[12] = ATP-based viability of Huh7 replicon cells – cell-based, CellTiter-Glo luminescence, basal, 48 h, cytotoxicity control for HCV replication inhibitor project, primary screen (AID 1143); details: higher = more signal, called active from +8 up or from −8 down;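 further: Huh7 hepatoma cells carrying a hepatitis C replication reporter with no stimulus; test concentration not given here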
[13] = Pseudomonas biofilm growth suppression – PAO1 strain, BacTiter-Glo luminescence, LB-PBS, primary screen (AID 1144); details: P. aeruginosa PAO1 biofilm, 12 h, higher = more signal
[14] = basal CRE-LacZ reporter activity in PC12 – cell-based, unstimulated, primary screen (AID 1145); details: no forskolin, luminescence, 4.5 h, higher = more signal, called active from +8 up or from −8 down
[15] = forskolin-driven CRE-LacZ activity in PC12 – cell-based, CRE-LacZ reporter, forskolin-stimulated, primary screen (AID 1146); details: luminescence, 4.5 h, higher = more signal, called active from +8 up or from −8 down;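 further: PC12 cells with 6xCRE LacZ reporter stimulated by forskolin 10 µM; beta-galactosidase reporter signal reflecting CREB driven transcription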
[16] = target: Streptavidin (Streptomyces avidinii) (UniProt P22629); test: compounds binding control protein streptavidin – biophysical, small-molecule microarray, 635/667 nm fluorescence, artefact control for SMM compound annotation, primary screen (AID 1147); details: higher = more signal;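 further: signal reflects streptavidin binding to arrayed compounds as a control protein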
Chain of Streptavidin (Streptomyces avidinii) (P22629 whole entry, looked up): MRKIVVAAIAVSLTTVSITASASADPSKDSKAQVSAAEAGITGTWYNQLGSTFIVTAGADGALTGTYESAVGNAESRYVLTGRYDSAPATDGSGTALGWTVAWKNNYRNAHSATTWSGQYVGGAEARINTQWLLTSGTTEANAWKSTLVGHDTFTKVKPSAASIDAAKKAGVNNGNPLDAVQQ

[17] = probe aInhba binding on compound microarray – biochemical, small-molecule microarray, 635/667 nm fluorescence, primary screen (AID 1148); details: higher = more signal;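 further: score merges 667nm spot fluorescence with signal-to-noise for antibody binding to printed compounds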
[18] = target: Torsin-1A (Homo sapiens) (UniProt O14656); test: TOR1A wild-type binding on microarray – cell lysate, small-molecule microarray, lysate, 635/667 nm, primary screen (AID 1149); details: COS7 hTOR1A-WT lysate, 635 nm fluorescence, higher = more signal
Chain of Torsin-1A (Homo sapiens) (O14656 whole entry, looked up): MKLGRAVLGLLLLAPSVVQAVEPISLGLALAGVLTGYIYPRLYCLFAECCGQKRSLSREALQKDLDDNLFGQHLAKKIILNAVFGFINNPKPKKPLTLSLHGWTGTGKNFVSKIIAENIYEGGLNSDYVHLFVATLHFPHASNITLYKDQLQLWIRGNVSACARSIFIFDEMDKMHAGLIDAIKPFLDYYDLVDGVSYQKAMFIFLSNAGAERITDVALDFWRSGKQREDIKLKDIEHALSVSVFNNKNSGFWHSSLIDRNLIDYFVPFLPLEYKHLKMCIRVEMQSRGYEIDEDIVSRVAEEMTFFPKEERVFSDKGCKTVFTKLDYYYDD

[19] = target: Torsin-1A (Homo sapiens) (UniProt O14656); test: torsin A mutant lysate binding on microarrays – cell lysate, small-molecule microarray, COS7 lysate, 635/667 nm fluorescence, primary screen (AID 1150); details: COS7 hTOR1A mutant lysate, 635 nm fluorescence, higher = more signal;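 further: score pools 667 nm emission and signal to noise measuring lysate protein binding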
[20] = tested on: Sonic hedgehog protein (Shh); test: Sonic hedgehog microarray binding compounds – biochemical, small-molecule microarray, 635/667 nm fluorescence, primary screen (AID 1151); details: 635 nm fluorescence, higher = more signal;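 further: Shh protein binding to compounds spotted on small-molecule microarray slides; score combines spot fluorescence intensity with signal-to-noise across triplicate slides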

| SMILES | composite z-score [1] | composite z-score [2] | composite z-score [3] | composite z-score [4] | composite z-score [5] | composite z-score [6] | z-score [7] | composite z-score [8] | composite z-score [9] | z-score [10] | composite z-score [11] | z-score [12] | z-score [13] | z-score [14] | z-score [15] | composite z-score [16] | composite z-score [17] | composite z-score [18] | composite z-score [19] | composite z-score [20] |
| --- | --- | --- | --- | --- | --- | --- | --- | --- | --- | --- | --- | --- | --- | --- | --- | --- | --- | --- | --- | --- |
| COC(=O)C1=C(C)[C@@H](O)[C@@H](C)[C@H](c2c(OC)c(OC)c(C)c(OC)c2OC)O1 | 0.174 | 0.113 | 0.132 | -1.27 | 0.194 | 0.236 | -0.485 | 0.475 | -0.611 | -0.0386 (inactive) | 0.0023 | -0.0219 (inactive) | 0.148 (inactive) | 2.18 (inactive) | 0.0745 (inactive) | 0.479 | -0.218 | 0.14 | 0.553 | 0.535 |
| Cc1cc2c(nc1C)CCCN2CC(C)ON=C1[C@H]2CCn3c(=O)n(-c4ccccc4)c(=O)n3[C@H]2[C@H](O)[C@@H]2O[C@H]12 (stereo not given in full) | -0.674 | 0.304 | 0.515 | 0.342 | 0.687 | 0.56 | -0.562 | 0.703 | 0.075 | 0.424 (inactive) | 0.337 | 0.357 (inactive) | -0.258 (inactive) | 0.415 (inactive) | 0.533 (inactive) | 0.196 | 0.0301 | -0.0339 | 0.246 | 1.03 |
| CCOC(=O)[C@H](CC(C)C)NC(=O)CCC1CC(OC(=O)NCc2cccc3ccccc23)CC2(CCCC(COC(=O)NCCN3CCOCC3)O2)O1 (stereo not given in full) | 0.804 | 1.17 | 0.465 | 0.356 | 0.68 | 0.685 | 0.154 | 0.551 | 0.255 | 1.03 (inactive) | 0.201 | -0.293 (inactive) | -0.677 (inactive) | -0.164 (inactive) | 1.14 (inactive) | 0.308 | -0.0494 | 0.0423 | 0.765 | 0.717 |
| CC(C)[C@@H](OCc1ccccc1)[C@H](C)C=NO[C@H](C)c1cn([C@H](CO)Cc2ccccc2)nn1 | 0.424 | 0.222 | -0.238 | 0.286 | 0.171 | 0.446 | 0.506 | 0.913 | 0.106 | -1.62 (inactive) | 0.231 | -1.28 (inactive) | 0.403 (inactive) | 0.987 (inactive) | -0.437 (inactive) | 0.808 | -0.126 | 0.353 | 1.15 | 0.29 |
| CC(C)[C@H](NC(=O)OC(C)(C)C)[C@@H](O)CC(=O)OC(C)(C)C | -0.105 | -1.47 | -0.563 | -0.808 | -0.275 | -0.394 | -1.25 | 0.123 | -0.339 | -0.0331 (inactive) | -0.417 | -0.49 (inactive) | -0.896 (inactive) | 0.293 (inactive) | 0.337 (inactive) | -0.14 | -0.152 | -0.781 | -0.448 | -0.463 |
